# From PubChem BioAssay (Tox21)
# Results filed as inconclusive are left out. Where a call stands in place of a potency, no number is given. Values without a mark were called inactive. Calls of active or inactive are those of the source. Calls come from the whole dose curve.
# Test: p53 small molecule agonists, cell-based qHTS assay with human liver microsomes: qHTS cell viability counter screen (AID 1963579); note: nearly all actives have a fitted effect of over 45% in size
# Conditions: p53RE-bla HCT-116 viability, ATP luminescence, 16 h, HLM; series mostly up to 66 µM
# Excerpt: National Center for Advancing Translational Sciences [NCATS]
# Division of Preclinical Innovation [DPI]
# U.S. Environmental Protection Agency [EPA]
# National Institutes of Environmental Health Sciences [NIEHS]
# National Toxicology Program [NTP]
# U.S. Food and Drug Administration [FDA]
# p53, a tumor suppressor protein, is activated following cellular insult, including DNA damage and other cellular stresses. The activation of p53 regulates cell fate by inducing DNA repair, cell cycle arrest, apoptosis, or cellular senescence. The activation of p53, therefore, is a good indicator of DNA damage and other cellular stresses. […] The activation of the reporter gene under culture conditions can be detected by fluorescence intensity. This cell line was used to screen the Tox21 10K compound library in the condition of presence of human liver microsomes and to identify agonists that activate the p53 signaling pathway after in vitro metabolic activation (Ooka et al., Archive of Toxicology 96:1975-1987, 2022).
# Tox21 Assay Protocol Summary:
# The p53RE-bla cells were dispensed at 4,000cells/3ul/well in 1536-well black-clear bottom plates. After the assay plates were incubated at 37 C, 5% CO2 incubator for 5 hours, 23 nL of compounds dissolved in DMSO, positive controls or DMSO only was transferred to the assay plate. Following compound addition, 3 uL of human liver microsomes (XenoTech, Kansas City, KS) at final concentration of 0.5 mg/mL and 1uL of B-Nicotinamide adenine dinucleotide 2'-phosphate (NADPH) at final concentration of 0.5 mg/mL were transferred to the assay plate. The plates were incubated at 37 C for 16 hours. 1 uL of LiveBLAzer detection mixture was added to each well and the plates were incubated at room temperature in the dark for 2 h. Fluorescence intensity at 460 and 530 nm emission and 405 nm excitation were measured by an Envision plate reader. For cell viability readout that measures cytotoxicity, 4 ul/well of CellTiter-Glo reagent was added into the assay plates using a Flying Reagent Dispenser. After 30 min incubation at room temperature, the luminescence intensity in the plates was measured using a ViewLux plate reader.
# Potency is the fitted concentration of half-maximal effect.
SMILES,Potency,"activity change, negative = cytotoxicity"
CC(C)=CC1CC(C)CCO1 (stereo not given),inactive,–
CC(=O)Nc1ccc(OCC(O)CNC(C)C)cc1 (stereo not given),inactive,–
CC1(C)[C@H]2CC[C@]1(C)C(=O)C2,inactive,–
CCCCCCCCCCCCCCCCOP(=O)([O-])OCC[N+](C)(C)C,inactive,–
CC(C)(C)c1cc(CCC(=O)OCCSCCOC(=O)CCc2cc(C(C)(C)C)c(O)c(C(C)(C)C)c2)cc(C(C)(C)C)c1O,inactive,–
CCCN1C[C@H](CSC)C[C@@H]2c3cccc4[nH]cc(c34)C[C@H]21,inactive,–
CCCCCCCCCCCCCCC1CO1 (stereo not given),inactive,–
O=C(O)CCSCCC(=O)O,inactive,–
CCCCCCCCN,inactive,–
O=C1CC2(CCCC2)CC(=O)N1,inactive,–
CCC(C)c1cc([N+](=O)[O-])cc([N+](=O)[O-])c1OC(=O)OC(C)C (stereo not given),inactive,–
Nc1ccc2cc(S(=O)(=O)O)cc(O)c2c1,inactive,–
CCOc1ccccc1O[C@H](c1ccccc1)[C@H]1CNCCO1,inactive,–
O=S(=O)(c1ccccc1)c1ccc(Cl)cc1,inactive,–
CC(=O)Oc1ccc(C(C)=O)cc1,inactive,–
CC(=O)OC(C)(C)C,inactive,–
CC(=O)N(CC(O)CN(C(C)=O)c1c(I)c(C(=O)NCC(O)CO)c(I)c(C(=O)NCC(O)CO)c1I)c1c(I)c(C(=O)NCC(O)CO)c(I)c(C(=O)NCC(O)CO)c1I (stereo not given),inactive,–
CC(C)[N+](C)(C)CC(O)COc1cccc2ccccc12 (stereo not given),inactive,–
Nc1nc(-c2ccccc2)c(Br)c(=O)[nH]1,inactive,–
CC(C)(Oc1ccc(Cl)cc1)C(=O)OCCCOC(=O)C(C)(C)Oc1ccc(Cl)cc1,inactive,–

SMILES,Potency,"activity change, negative = cytotoxicity"
CC[C@@H](CO)NCCN[C@@H](CC)CO,inactive,–
COC(=O)CS,inactive,–
O=C(NC(Cc1cc(=O)[nH]c2ccccc12)C(=O)O)c1ccc(Cl)cc1 (stereo not given),inactive,–
CCCCCCCCCCCCCC(=O)OCC,inactive,–
C1COC(NC(C2CC2)C2CC2)=N1,inactive,–
CC(=O)c1c(C)cc(C(C)(C)C)cc1C,inactive,–
CSSc1ccoc1C,inactive,–
Cc1ncc(CO)c(C=O)c1O,inactive,–
COc1ccc(CCC(=O)c2c(O)cc(O[C@@H]3O[C@H](CO)[C@@H](O)[C@H](O)[C@H]3O[C@@H]3O[C@@H](C)[C@H](O)[C@@H](O)[C@H]3O)cc2O)cc1O,inactive,–
CN1CCN(CC(=O)N2c3ccccc3C(=O)Nc3cccnc32)CC1,–,5.54% [at 5.99 µM]
C[n+]1cc2c3c(ccc2c2ccc4cc5c(cc4c21)OCO5)OCO3,9.73 µM (active),–
CC(=O)OC(C)c1ccccc1 (stereo not given),inactive,–
COc1ccccc1Oc1c(NS(=O)(=O)c2ccc(C(C)(C)C)cc2)nc(-c2ncccn2)nc1OCCO,inactive,–
Nc1nc(-c2ccc([N+](=O)[O-])cc2)cs1,inactive,–
CCCCCCCCCCCCCCCCCl,–,0.42% [at 13.5 µM]
O=C(OCc1ccccc1)C(=O)OCc1ccccc1,inactive,–
O=C=NCc1cccc(CN=C=O)c1,–,2.85% [at 13.5 µM]
Cc1ccco1,inactive,–
CC1=C(C)C(=O)C(C(CCCCCC(=O)O)c2ccccc2)=C(C)C1=O (stereo not given),inactive,–
CCCCC1=NC2(CCCC2)C(=O)N1Cc1ccc(-c2ccccc2-c2nn[nH]n2)cc1,inactive,–
